Most compounds without a hit are left out; they make up all but 18% or so of the library.
TDP1 block – inhibitors of human tyrosyl-DNA phosphodiesterase TDP1. recombinant TDP1, AlphaScreen DNA substrate cleavage. Potency, µM (series often up to 130 µM), usual class: inhibitors. 350,000 compounds, 0.28% hits. AID 485290; note: nearly all actives have a fitted effect of over 40% in size
Target sequence (Q9NUW8 whole entry, looked up): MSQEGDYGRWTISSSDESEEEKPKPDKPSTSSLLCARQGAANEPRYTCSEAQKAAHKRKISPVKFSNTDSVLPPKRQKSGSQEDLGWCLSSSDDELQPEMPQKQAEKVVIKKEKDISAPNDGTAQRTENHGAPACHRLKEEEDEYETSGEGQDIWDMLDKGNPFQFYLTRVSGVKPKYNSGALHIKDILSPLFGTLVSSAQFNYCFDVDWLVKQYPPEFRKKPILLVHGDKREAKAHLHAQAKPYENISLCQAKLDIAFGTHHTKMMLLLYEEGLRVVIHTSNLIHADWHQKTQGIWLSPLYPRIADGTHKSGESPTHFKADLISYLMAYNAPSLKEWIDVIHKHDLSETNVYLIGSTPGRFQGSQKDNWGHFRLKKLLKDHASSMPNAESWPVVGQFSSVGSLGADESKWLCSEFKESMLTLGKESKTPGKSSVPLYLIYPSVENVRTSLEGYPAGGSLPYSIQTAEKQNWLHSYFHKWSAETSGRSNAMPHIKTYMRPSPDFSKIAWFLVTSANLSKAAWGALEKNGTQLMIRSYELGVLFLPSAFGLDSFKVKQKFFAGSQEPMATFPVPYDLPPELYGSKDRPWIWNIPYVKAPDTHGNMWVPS
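Compounds were preincubated with Tdp1 (1 nM final) for 15 min at room temperature before substrate (15 nM final) started a 5 min reaction; beads (10 ug/ml final) were then added for 10 min before AlphaScreen detection.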
HepG2 tox – counter-screen for TGF-b inhibitors: cytotoxicity in HepG2 cells. Potency, µM (titrated, usually from 46.1 µM), actives largely listed as cytotoxic. AID 588856. HepG2 CAGA-GFP viability, ATP luminescence, 18 h. 410,000 compounds, 0.76% hits
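CellTiter-Glo luminescence gave cytotoxicity after 18 hours at 37 degrees C. The cells were HepG2 CAGA-GFP in 1% FBS DMEM, stimulated with 500 pg/mL TGF-beta after compound addition. %Activity was normalised to no-cell wells (complete cell-killing) and DMSO (no toxicity), and curves were fitted and classified.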
TGFb inhibitor – blocks TGF-b signaling; HepG2 CAGA-GFP TGF-b/SMAD3 reporter, GFP fluorescence, 18 h; TGF-beta stimulated, 500 pg/mL final; Potency, µM (series often up to 46.1 µM), actives largely listed as inhibitors; 410,000 compounds, 1.2% hits; note: nearly all actives have a fitted effect of over 65% in size
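Inhibition was scored as loss of TGF-beta-induced (500 pg/mL final, 18 hours, 37 degrees C) GFP in HEPG2 cells carrying a CAGA-GFP reporter, in DMEM with 1% FBS. Well GFP was summed per cell; Activity was normalised to unstimulated and stimulated DMSO wells, then concentration-response fitting.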
IL1B secr inh – inflammasome signaling inhibition, IL-1 beta readout. THP-1 LPS/ATP IL-1B secretion, AlphaLISA, 16 h; stronger effect = lower value. activity change, % at 57.5 µM. 360,000 compounds, 4.7% hits. AID 743279; in the data active = activity change below about -50%; inconclusive = mostly about -30% to -49%
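THP-1 cells pretreated 1 hr with compounds (up to 57.5 uM final), then stimulated with LPS (250 ng/mL final) plus ATP (1.25 mM final); secreted IL-1B measured by AlphaLISA after 16 hr, decreased signal indicating inhibition.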
DT40 TDP1 no CPT – qHTS for Inhibitors of human tyrosyl-DNA phosphodiesterase 1 (TDP1): qHTS in cells in absence of CPT; DT40 Tdp1-/- hTDP1 cells, no CPT, ATP luminescence, 48 h; Potency, µM (titrated, usually from 46.2 µM), most hits filed as inhibitors; 420,000 compounds, 15% hits; AID 686978, 2013; note: nearly all actives have a fitted effect of over 55% in size
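Stably hTDP1-transfected Tdp1-null chicken DT40 cells were treated with library compounds minus camptothecin and grown for at least 48 hr at 37 °C, after which cellular ATP was quantified by luminescence.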
DT40 TDP1 CPT – DT40-hTDP1 cell growth loss with CPT | chicken DT40 Tdp1-/-;hTDP1 cells + 20 nM CPT, ATP luminescence, 48 h | Potency, µM (series often up to 46.2 µM), most hits filed as inhibitors | 420,000 compounds, 12% hits | AID 686979; note: nearly all actives have a fitted effect of over 55% in size
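Cell growth measured by CellTiter-Glo luminescence after a minimum 48 h, 37 C compound exposure with 20 nM CPT in Tdp1-knockout DT40 cells stably expressing hTDP1, seeded 400/well; qHTS titration format.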
A number is an active result; i = inactive; ? = inconclusive; nt = no result shown; [ ] = remark or other dose. Unless noted, calls come from the whole dose curve; as a rule, active = well fitted curve in the direction sought with a large enough effect; inconclusive = small, poorly fitted or top-dose-only effect, or another doubt; inactive = no such curve, though single readings can be large; an effect the other way counts as inactive or inconclusive.

SMILES	TDP1 block	HepG2 tox	TGFb inhibitor	IL1B secr inh	DT40 TDP1 no CPT	DT40 TDP1 CPT
CC(Sc1nc2ncc(Cl)cc2[nH]1)C(=O)c1c(N)n(C)c(=O)n(C)c1=O (stereo not drawn)	i	i	i	i	i	i
Cc1cn2c(=O)cc(COC(=O)COc3ccccc3C)nc2s1	i	i	i	nt	i	i
CC1CCCCC1NC(=O)NC(=O)CCl (stereo not drawn)	i	i	i	-96.0	5.17µM	2.91µM
O=c1c2ccccc2nc(/C=C/c2cccc([N+](=O)[O-])c2)n1CCO	i	i	i	?	?	i
O=c1[nH]cc([N+](=O)[O-])cc1Br	i	i	i	i	?	21µM
N[C@H](C(=O)O)[C@@H]1[C@@H](C(=O)O)C1(F)F	i	nt	nt	nt	i	i
Cc1ccc(S(=O)(=O)c2nc(-c3ccc(F)cc3)oc2N2CCN(c3ccccc3)CC2)cc1	i	i	i	nt	18µM	?
CC(=O)NNC(=S)NC(=O)c1cccc([N+](=O)[O-])c1	i	i	i	i	i	i
CCOC(=O)c1cnc2c(ccc3ccccc32)c1NCCO	i	i	?	?	21µM	?
COc1ccc(CNC(=O)CCCCCNC(=O)N2CCn3c2nc2ccccc23)cc1	i	i	i	i	?	i
Cc1cc(C(=O)Nc2cccc(-c3ccc(N4CCOCC4)nn3)c2)ccc1[N+](=O)[O-]	nt	i	i	i	26µM	?
Cc1cc(-c2csc(NC(=O)c3ccc(=O)[nH]c3)n2)c(C)n1Cc1ccco1	2.24µM	i	i	i	?	i
O=C1CN(C(=O)COc2ccc(F)cc2Br)c2ccccc2N1	i	i	i	i	i	i
CCOC(=O)C1CCN(Cc2ccc(O)c3ncccc23)CC1	i	7.94µM	?	i	3.66µM	4.61µM
CCOC(=O)C1=C(CSc2nc(CC)c(C)cc2C#N)OC(N)=C(C#N)C1c1ccc(OC)cc1 (stereo not drawn)	i	i	i	i	16.4µM	?
Cc1nnc(SCC(=O)N2N=C(c3ccc(Cl)cc3)CC2c2ccco2)[nH]c1=O (stereo not drawn)	i	i	i	?	?	15µM
CCCCCCOc1ccc(/C(N)=N/O)cc1	i	i	i	i	21µM	16µM
CCS(=O)(=O)c1nc(S(=O)(=O)c2ccc(Cl)cc2)c(NCc2ccccc2Cl)s1	i	i	i	nt	?	?
N#Cc1ccc(NC(=O)Nc2ccc(Cl)cc2)cc1	i	i	?	-110	3.7µM	2.9µM
CCCCOC(=O)c1ccc(NC(=S)NC(=O)c2c(Br)c(C)nn2C)cc1	i	i	i	i	21µM	?
CCCCNC(=O)CSc1nc(CCC)nc2ccccc12	i	i	i	i	23.1µM	23.1µM
CCNC(=S)N=Nc1c(O)[nH]c2ccc([N+](=O)[O-])cc12	i	i	i	i	4.1µM	3.3µM
COc1ccc(C(C(=O)NC(C)(C)C)n2c(-c3ccc(=O)[nH]c3)nc3ccccc32)cc1 (stereo not drawn)	nt	nt	nt	i	8.2µM	9.2µM
COC(=O)c1sccc1NC(=O)CN(C)NS(=O)(=O)c1ccc([N+](=O)[O-])cc1	i	i	i	i	?	?
C=C(C)CSc1cc(C)c(C#N)c2nc3ccccc3n12	i	i	i	i	9.2µM	20.6µM
SMILES	TDP1 block	HepG2 tox	TGFb inhibitor	IL1B secr inh	DT40 TDP1 no CPT	DT40 TDP1 CPT
Cc1ccc(Cl)cc1N1CCN(c2ncnc3c2nc2n3CCCCC2)CC1	i	i	?	nt	?	?
O=C1CC(/C=C/c2ccccn2)=Nc2ccccc2N1	i	i	i	-75	15µM	?
Nc1nonc1C(=O)N/N=C/c1cc2c(cc1Br)OCO2	i	i	?	i	i	i
Cc1ccc(C(=O)Nc2ccc(Cl)c(-c3nc4ncccc4o3)c2)c(C)c1	i	i	?	nt	?	?
CCOC(=O)c1c(CN(CC)CC)n(-c2ccccc2)c2ccc(O)cc12	nt	i	i	-60.3	?	?
O=C(NCCc1nnc2n1CCN(Cc1ccccn1)CC2)c1ccc(F)cc1	nt	nt	nt	nt	i	i
COc1ccc(NC(=O)CSCC(=O)Nc2nnc(C)s2)cc1	nt	i	i	i	i	i
NC(=O)c1ncn([C@@H]2O[C@H](CNS(=O)(=O)c3cc4ccccc4s3)[C@@H](O)[C@H]2O)n1	nt	i	i	i	i	i
CC(C)(C)OC(=O)NC(CO)c1cn([C@@H](Cc2cc3ccccc3[nH]2)C(=O)N2CCN(C(=O)OC(C)(C)C)CC2)nn1 (stereo partly drawn)	i	i	i	i	i	?
CC(Oc1cc2oc(=O)c3c(c2cc1Cl)CCCC3)C(=O)NCCN1CCOCC1 (stereo not drawn)	i	i	i	i	13µM	?
OCC1(CC2CCCCO2)CCN(Cc2ccccc2-c2ccco2)CC1 (stereo not drawn)	nt	i	i	i	i	i
COc1cc(/C=N/N2CCCCC2)cc(OC)c1O	nt	i	i	i	18.4µM	18.4µM
COc1cccc(CNC(=O)[C@@H]2CCCN2C(=O)[C@H]2CCCCN2C(=O)c2cccc(OC)c2)c1	nt	nt	nt	i	i	i
O=C(c1csnn1)N1CCC2(CCCN(C(c3ccccc3)c3ccccc3)C2)CC1	nt	nt	nt	nt	?	18µM
C[C@H](CO)N1C[C@H](C)[C@@H](CN(C)S(C)(=O)=O)Oc2c(NC(=O)Nc3ccccc3)cccc2C1=O	i	i	i	i	?	i
CCN(Cc1ccccc1)C(=O)Cn1ncc2c(=O)oc3ccc(C)cc3c21	i	i	?	nt	i	i
CC(C)CO/N=C1/C[C@@H](O)[C@@H](O)[C@@H]2[C@@H]3C(=O)N(C(C)(C)C)C(=O)[C@H]3CC[C@H]12	i[21 µM]	nt	nt	nt	nt	nt
